Reference: PubChem BioAssay AID1246 (Columbia University Molecular Screening Center, 2008)
In all, about 120,000 compounds went through this assay and about 840 (0.7%) were called active. For the sample, actives were picked, then their nearest neighbours and some compounds at random. A number with no mark means an inactive call.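 The calls were made as follows: active = inhibition above the batch mean plus 3 SD, and confirmed as a hit on visual image review (cut at about 43% in these data); inconclusive = passes the inhibition cutoff but fails visual image review; inactive = the rest.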

Assay: E-selectin induction blockers in HUVEC – imaging, immunofluorescence, high content, primary screen (AID 1246);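 also: 0% = TNF-stimulated DMSO wells and 100% = unstimulated control wells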
Conditions: HUVEC TNFa-induced E-selectin immunofluorescence, at 2 µM, stronger effect = higher value

| Compound | inhibition |
| --- | --- |
| O=C(O)CCC(=O)NCc1ccc2[nH]c3c(c2c1)CCCC3 | -12% |
| CCOC(=O)c1nc(C)n(-c2ccc(Cl)cc2Cl)n1 | -32.4% |
| CCCCN(C(=O)/C=C/c1ccco1)c1c(N)n(CC(C)C)c(=O)[nH]c1=O | 7.93% |
| C=CCN(CC=C)CCOc1ccccc1[N+](=O)[O-] | -5.8% |
| CC1CC(C)CN(S(=O)(=O)c2ccc(C(=O)NN3CCOCC3)cc2)C1 (stereo unspecified) | -4.78% |
| COc1ccc(NC(=O)c2ccc(OC)cc2)cc1 | -30.5% |
| CN(C)C(=O)c1nc2ccc(Cl)cn2c1CN1CCN(c2ncccn2)CC1 | -15.7% |
| Cn1c(SCC(=O)Nc2ccc(Br)cc2F)nnc1-c1ccco1 | -23.6% |
| COc1ccc(OCC(=O)Nc2ccc(N3CCC(C)CC3)cc2)cc1 | -61.5% |
| Cn1cccc1C(C#N)c1ccccc1C#N (stereo unspecified) | 20.5% |
| COc1ccc(C2N=C(N)N=C(N)N2c2ccccc2)cc1OC (stereo unspecified) | 62.9% (active) |
| COc1ccc2c(c1OC)C(=O)OC2Nc1nc(-c2ccccc2)cs1 (stereo unspecified) | 36.5% |
| OCCNCCCCOc1ccccc1F | -13.2% |
| CCNC(=S)NNC(=O)C1CCN(Cc2ccccc2)CC1 | -1.82% |
| CCCNC(=S)N1CCCC(c2nc3ccccc3[nH]2)C1 (stereo unspecified) | -49% |
| Cc1cccc(C)c1NC(=O)C1CCCN1C(=O)OC(C)(C)C (stereo unspecified) | -33.1% |
| CCCCOc1ccc(N(CC(=O)NCC2CCCO2)C(=O)CCC(=O)Nc2cc(C)ccn2)cc1 (stereo unspecified) | 13.7% |
| CC(=O)c1cnc(-c2ccccc2)s1 | -23.3% |
| Cn1c(-c2ccc(F)cc2)cnc1SCC(=O)NNC(=O)Cc1ccccc1 | -21.1% |
| O=C(CC12CC3CC(CC(C3)C1)C2)NCc1ccco1 | 23.1% |
| Cc1ccc(C(c2nnnn2CS(=O)(=O)c2ccc(C)cc2)N2CCC(C(N)=O)CC2)cc1 (stereo unspecified) | -22.9% |
| O=c1[nH]c2cccnc2n(CCNc2ncc(C(F)(F)F)cc2Cl)c1=O | -0.32% |
| Cc1cc(NC(=O)CCC(=O)N(CC(=O)NCC2CCCO2)c2ccccc2C)no1 (stereo unspecified) | 66.4% (active) |
| CS(=O)(=O)n1nc(-c2ccco2)nc1N | -27.1% |

| Compound | inhibition |
| --- | --- |
| Cc1cc(C)n(Cc2cnc(N3CCOCC3)s2)n1 | 1.48% |
| CC(=O)NCCC(=O)Nc1cc(S(=O)(=O)N2CCOCC2)ccc1N1CCOCC1 | -13.3% |
| CC12CCC(C(=O)N(NC(=O)c3ccccc3O)C1=O)C2(C)C (stereo unspecified) | -1.25% |
| O=C(O)CCn1c(SCc2cc(=O)n3ccccc3n2)nc2ccsc2c1=O | 7.79% |
| COc1ccc(CS(=O)/C(Cl)=C(/Cl)C(=O)Nc2ccc(OC)nc2)cc1 (stereo unspecified) | 99.4% (active) |
| Cc1ccc(C(=O)NC(=S)Nc2ccc(N3CCOCC3)cc2)cc1 | 2.01% |
| O=C(CN(CC1CCCO1)C(=O)CNS(=O)(=O)c1ccc(F)cc1)NCc1ccco1 (stereo unspecified) | -15.3% |
| O=c1cc(O)c(-c2cccc(C(F)(F)F)c2)c(Cl)[nH]1 | 14.3% |
| O=C(CSc1nc2ccccc2c(=O)n1CCCO)N1CCc2ccccc21 | -7.95% |
| O=C(COC(=O)c1ccco1)NCc1ccc(Cl)cc1 | -1.29% |
| CCCS(=O)(=O)N1CCC(CCOc2ccccc2)(C(=O)OCC)CC1 | -12.3% |
| CCn1c(SCC(=O)NCc2ccco2)nnc1-c1ccc(N)cc1 | 69.4% (active) |
| O=C(CCSc1ccccc1)N1CCN(c2ccccc2F)CC1 | -7.82% |
| CCN(CC)CCNS(=O)(=O)c1ccc(/C=C/C(=O)O)cc1 | 85.3% (active) |
| COC(=O)C(=Nc1ccccc1)/C(C(=O)C(=O)N(C)c1ccccc1)=C(\O)c1ccc(Cl)cc1 | -20.7% |
| COc1ccc(NC(=S)Nc2ccccc2Cl)cn1 | -66.9% |
| O=C(O)/C=C/c1ccc(OCCCF)cc1 | -53.3% |
| COCc1ccc(C(=O)N2CCc3c([nH]c4ccccc34)C2c2ccccn2)s1 (stereo unspecified) | 4.79% |
| COc1ccc(NC(=O)CN2C(=O)CSC2=O)cc1 | -1.6% |
| C=CCN(CC=C)C(=O)COC(=O)c1n[nH]c2ccccc12 | -73.3% |
| Cn1c(=O)cc(OCCCC(=O)N2CCN(c3ccccn3)CC2)c2ccccc21 | -12.9% |
| Cn1c(SCC(=O)Nc2cccc(NC(=O)c3cccs3)c2)nnc1-c1ccncc1 | 26.7% |
| O=C(Nc1cccc(F)c1)N1C2CCC1CC(O)(c1cccnc1)C2 (stereo unspecified) | -22.6% |
| CSc1ncccc1C(=O)N1CCCC(CCC(=O)NCc2ccccc2F)C1 (stereo unspecified) | -22.4% |

| Compound | inhibition |
| --- | --- |
| CC1=NN(C(C)C)C(=O)C1 | 53.9% (active) |
| CCN(CC)c1ccc2c(Nc3ccccc3)c(C=O)c(=O)oc2c1 | -20.2% |
| CC(=O)c1ccc(-c2nnc(CCC(=O)N(C)Cc3cnc4ccccn34)o2)s1 | 4.22% |
| Cc1occc1C(=O)N1CCCc2ccccc21 | 19.4% |
| O=C(CCC(=O)Nc1ccccc1)N/N=C/c1ccccc1F | -1.59% |
| O=C(c1c(Cl)nc2sccn12)N1CCCc2ccccc21 | 79% (active) |
| Cc1ccc(OCC(=O)Nc2ccc(S(=O)(=O)Nc3ccccn3)cc2)cc1 | -18.7% |
| O=C(NCC1CCCO1)C1CCN(C2CCN(C(=O)C3CCCCC3)CC2)CC1 (stereo unspecified) | 13% |
| CN(CC(=O)Nc1ccccc1F)CC(=O)Nc1ccccc1Br | -9.64% |
| O=C(Nc1ccnc(-c2ccncc2)n1)c1cccs1 | -27.2% |
| Cc1ccc(CNC(=O)c2cccnc2Cl)cc1 | -5.85% |
| O=C1c2ccccc2NC(c2ccccn2)N1NS(=O)(=O)c1ccccc1 (stereo unspecified) | 12.1% |
| Cc1ccc(N2CCN(C3=NC(=O)/C(=C\c4cccs4)S3)CC2)cc1 | -36.9% |
| CC1CCCC(C)N1/N=C/c1ccccc1OC(F)F (stereo unspecified) | 0.15% |
| CCN(CC)CCNC(=O)c1ccc(NC(=O)c2c(F)cccc2Cl)cc1 | -1.94% |
| O=C1CCCc2c1[nH]c1ccc(Br)cc21 | 71.4% (active) |
| Cc1ccc(SCC(=O)NC(=O)NCc2ccco2)c(C)c1 | 76% (active) |
| CCC(C)(C)NC(=O)CN(C(=O)C(=O)Nc1ccc2c(c1)OCCO2)C(C)(C)CC | -8.58% |
| N/C(Cc1ccc([N+](=O)[O-])cc1)=N\OC(=O)C1CCCCC1 | -1.96% |
| Cc1ccc2c(Cl)c(C(=O)Nc3nn[nH]n3)sc2c1 | 13% |
| Cc1ccc(CSc2nc3[nH]ncc3c(=O)[nH]2)cc1 | 16% |
| COc1ccc(NC(=O)c2c(C)oc3c2CCCC3)cc1 | 60.9% (active) |
| CCN(C(=O)CN1CCN(Cc2ccccc2)CC1)c1c(N)n(Cc2ccccc2)c(=O)[nH]c1=O | -54.5% |
